Reference: PubChem BioAssay
For part of these data: Measured potencies and affinities stand elsewhere. Active and inactive are the calls of the source.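 The calls were made as follows, unless noted: active = dose curve with midpoint inside tested range, moderate steepness, plateau gap beyond fit error, low compound glow and bead-link interference; inactive = the rest.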

Tests used:
[1] = biological target: Ras-related C3 botulinum toxin substrate 1 (Homo sapiens) (UniProt P63000); assay: inhibition of wildtype Rac1 nucleotide loading – biochemical, multiplex bead flow cytometry, dose response (AID 1340); conditions: GST-Rac1 beads, Bodipy-FL-GTP binding; at 100 µM (top of the series) unless noted
[2] = biological target: Cell division control protein 42 homolog (Homo sapiens) (UniProt P60953); assay: inhibition of fluorescent GTP binding to wildtype Cdc42 – biochemical, multiplex bead flow cytometry, Bodipy-FL-GTP, dose response (AID 1334;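 active = fitted half-maximal concentration within the tested range, moderate curve steepness, significant signal drop, and little compound fluorescence or bead-linkage interference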); conditions: bead-based flow cytometry, Bodipy-FL-GTP binding to GST-Cdc42; at 100 µM (top of the series) unless noted
Chain of Cell division control protein 42 homolog (Homo sapiens) (P60953 whole entry, looked up): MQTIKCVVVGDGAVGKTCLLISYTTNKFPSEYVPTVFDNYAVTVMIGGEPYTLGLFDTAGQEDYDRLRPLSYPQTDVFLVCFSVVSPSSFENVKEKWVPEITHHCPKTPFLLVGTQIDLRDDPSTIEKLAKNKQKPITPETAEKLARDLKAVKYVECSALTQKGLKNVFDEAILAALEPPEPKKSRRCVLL

[3] = biological target: GTPase HRas (Homo sapiens) (UniProt P01112); assay: Ras wt fluorescent GTP loading blockade – biochemical, wildtype, multiplex bead flow cytometry, dose response (AID 1335;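 active = fitted half-maximal concentration within 10 nM to 100 µM, steepness 0.5 to 2, significant signal drop, low assay interference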); conditions: bead-based flow cytometry, Bodipy-GTP binding to GST-Ras; at 100 µM (top of the series) unless noted
Chain of GTPase HRas (Homo sapiens) (P01112 whole entry, looked up): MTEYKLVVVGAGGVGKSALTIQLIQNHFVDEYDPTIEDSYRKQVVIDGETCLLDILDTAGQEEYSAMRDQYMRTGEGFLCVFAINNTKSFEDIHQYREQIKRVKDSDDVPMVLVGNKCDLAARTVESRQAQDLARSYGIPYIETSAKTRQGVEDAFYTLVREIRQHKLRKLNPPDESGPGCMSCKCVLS

[4] = test system: Ras-related protein Rab-7a (dog), GTP binding; assay: blockers of fluorescent GTP binding to Rab7 – biochemical, wildtype, multiplex bead flow cytometry, dose response (AID 1336; call rule not given here)
[5] = biological target: GTPase HRas (Homo sapiens) (UniProt P01112); assay: blockade of GTP loading onto mutant Ras – biochemical, activated mutant, multiplex bead flow cytometry, dose response (AID 1341;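 active = dose-response curve with midpoint inside the tested range, moderate steepness, significant amplitude and little compound fluorescence or bead-attachment interference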;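 also: GST-tagged constitutively activated Ras mutant immobilized on beads and multiplexed with other GTPases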)
[6] = hit retest on RPL19A-GFP reporter strain – cell-based, S. cerevisiae, flow cytometry, cherry picks, mother/daughter gates, confirmation (AID 2270;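 active = GFP response below 50% of the DMSO control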); conditions: 3 h, at 10 µM, stronger effect = lower value, 100 = same GFP as DMSO wells
[7] = yeast TOR pathway reporter LAP4-GFP change – cell-based, cherry picks, flow cytometry, mother/daughter gates, confirmation (AID 2271;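 active = GFP response above 150% of the DMSO control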;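 also: ratio of sample to DMSO plate mean so 100% equals DMSO level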); conditions: S. cerevisiae LAP4-GFP strain, 3 h, at 10 µM, stronger effect = higher value, 100 means same as DMSO control
[8] = TOR pathway reporter MEP2-GFP, retest of hits – S. cerevisiae, flow cytometry GFP, cherry picks, confirmation (AID 2272;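 active = GFP response above 150% of the DMSO control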;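 also: ratio of well signal to plate DMSO mean so 100% equals DMSO level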); conditions: S. cerevisiae MEP2-GFP strain, 3 h, at 10 µM, stronger effect = higher value
[9] = yeast AGP1-GFP fluorescence change, single-dose – cell-based, flow cytometry, S. cerevisiae, cherry picks, confirmation (AID 2273;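 active = GFP response above 150% of the DMSO level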;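 also: median GFP channel fluorescence over the whole cell population gate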); conditions: S. cerevisiae AGP1-GFP strain, 3 h, at 10 µM
[10] = TOR pathway CIT2 reporter hit retest – S. cerevisiae, GFP fusion, cherry picks, mother/daughter gates, confirmation (AID 2274;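 active = GFP response above 150% of the DMSO level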); conditions: S. cerevisiae CIT2-GFP strain, flow cytometry, 3 h, at 10 µM, stronger effect = higher value
[11] = measured here: daughter cell gate
[12] = measured here: mother cell gate

COc1ccc(-c2cc(=O)c3cc(OC)ccc3[nH]2)cc1 showed a GTP binding signal, raw median fluorescence (lower = inhibition) (MCF (arbitrary fluorescence units)) [1] of 229.

CC(=O)Oc1ccc2c(c1)Oc1cc(OC(C)=O)ccc1C21OC(=O)c2ccccc21 gave a GTP binding signal, raw median fluorescence (lower = inhibition) (MCF (arbitrary fluorescence units)) [1] of 720.

For CCOc1ccccc1-c1c2cc(O)c(=O)cc-2oc2cc(O)c(O)cc12, the GTP binding signal, raw median fluorescence (lower = inhibition) (MCF (arbitrary fluorescence units)) [1] was 184.

With COc1cccc(NC(=O)COC(=O)/C=C/c2ccc(Cl)cc2Cl)c1 the fluorescence, percent of control (lower = inhibition) [2] was 48.4%, the GTP binding, percent of control [3] was 62% and the outcome [4] was “inactive”. For the same compound, the GTP binding signal, raw median fluorescence (lower = inhibition) (MCF (arbitrary fluorescence units)) [1] was 180 and the outcome [5] was “inactive”.

For N#C/C(=C/c1ccc(N2CCCCC2)o1)C(=O)Nc1ccc2ccccc2c1, the GTP binding signal, raw median fluorescence (lower = inhibition) (MCF (arbitrary fluorescence units)) [1] was 469.

In the case of O=C(NCc1cccs1)c1cccnc1C(=O)O, the GTP binding, percent of control [3] was 84.2%, the outcome [4] was “inactive” and the GTP binding signal, raw median fluorescence (lower = inhibition) (MCF (arbitrary fluorescence units)) [1] was 0. For the same compound, the outcome [5] was “inactive”.

Compound COc1cc(OC)c(-c2c3cc(O)c(=O)cc-3oc3cc(O)c(O)cc23)cc1OC has a GTP binding signal, raw median fluorescence (lower = inhibition) (MCF (arbitrary fluorescence units)) [1] of 480.

With Cc1cccc(N=Cc2[nH]c3ccc(Br)c(Cl)c3c2O)c1 the GTP binding signal, raw median fluorescence (lower = inhibition) (MCF (arbitrary fluorescence units)) [1] was 240.

For CCOC(=O)c1c(NC(=O)N/N=C/c2ccccc2OCC)sc(C(C)=O)c1C, the GTP binding signal, raw median fluorescence (lower = inhibition) (MCF (arbitrary fluorescence units)) [1] was 238.

With Cc1cc(C(=O)Cn2nc(C(=O)O)c3ccccc3c2=O)c(C)n1-c1ccc(OC(F)F)cc1 the fluorescence, percent of control (lower = inhibition) [2] was 28.1%, the GTP binding, percent of control [3] was 75.5% and the outcome [4] was “inactive”. For the same compound, the outcome [5] was “inactive”.

With CCCc1nc2c(=O)n(C)c(=O)nc-2n(C)n1 the GTP binding, percent of control [3] was 84.4%, the outcome [4] was “inactive” and the outcome [5] was “inactive”.

In the case of COC(=O)c1cccnc1SCCc1ccccc1, the GTP binding, percent of control [3] was 125%, the GTP binding signal, raw median fluorescence (lower = inhibition) (MCF (arbitrary fluorescence units)) [1] was 72.5 and the outcome [5] was “inactive”.

For O=S(=O)(c1cccc(-c2nnc(SCc3ccc(Cl)cc3)o2)c1)N1CCCCC1, the GTP binding signal, raw median fluorescence (lower = inhibition) (MCF (arbitrary fluorescence units)) [1] was 182.

With CC(=O)c1ccc(C#CC(=O)c2ccc([N+](=O)[O-])cc2)cc1 the GTP binding, percent of control [3] was 204%, the outcome [4] was “inactive” and the GTP binding signal, raw median fluorescence (lower = inhibition) (MCF (arbitrary fluorescence units)) [1] was 55.9. For the same compound, the outcome [5] was “inactive”.

In the case of CCOc1ccc(/C=C2\SC(N3CCc4ccccc4C3)=NC2=O)cc1, the GTP binding, percent of control [3] was 59.8% and the outcome [5] was “inactive”.

With CC(C)C(NCc1c(Cl)cccc1Cl)C(=O)O (stereo not drawn) the GTP binding, percent of control [3] was 81.2% and the outcome [5] was “inactive”.

For CCCN1C(=O)/C(=C/C=C2\N(CC)c3ccccc3C2(C)C)SC1=S, the GTP binding, percent of control [3] was 127%, the outcome [4] was “inactive” and the GTP binding signal, raw median fluorescence (lower = inhibition) (MCF (arbitrary fluorescence units)) [1] was 176. For the same compound, the outcome [5] was “inactive”.

With CCOC(=O)c1cc([N+](=O)[O-])c([N+](=O)[O-])cc1NC(C)=O the GTP binding, percent of control [3] was 75%, the outcome [4] was “inactive” and the GTP binding signal, raw median fluorescence (lower = inhibition) (MCF (arbitrary fluorescence units)) [1] was 241. For the same compound, the outcome [5] was “inactive”.

With Cc1ccc(-n2c(-c3cnccn3)n[nH]c2=S)c(Br)c1 the fluorescence, percent of control (lower = inhibition) [2] was 23.2%, the GTP binding, percent of control [3] was 60.1% and the outcome [4] was “inactive”. For the same compound, the GTP binding signal, raw median fluorescence (lower = inhibition) (MCF (arbitrary fluorescence units)) [1] was 190 and the outcome [5] was “inactive”.

O=C(/C=C/c1ccco1)Nc1ccc(-c2nc3ccccc3[nH]2)cc1 showed a GTP binding signal, raw median fluorescence (lower = inhibition) (MCF (arbitrary fluorescence units)) [1] of 273.

With Cc1cccc2cc(CN(Cc3cccs3)C(c3nnnn3C3CCCC3)C(C)C)c(=O)[nH]c12 (stereo not drawn) the GTP binding, percent of control [3] was 60.6%, the outcome [4] was “inactive” and the GTP binding signal, raw median fluorescence (lower = inhibition) (MCF (arbitrary fluorescence units)) [1] was 207. The outcome [5] was “inactive”.

Cc1ccccc1N(CC(=O)N/N=C/c1ccccc1Cl)C(=O)c1ccccc1 gave a GTP binding signal, raw median fluorescence (lower = inhibition) (MCF (arbitrary fluorescence units)) [1] of 212.

N#Cc1c(-c2ccccc2)nc(SCC(=O)Nc2ccccc2)[nH]c1=O showed a GTP binding, percent of control [3] of 47.2%.

In the case of COc1ccc(-c2cc(C#N)nc(N3CCNCC3)n2)cc1, the GTP binding, percent of control [3] was 153%, the outcome [4] was “inactive” and the GTP binding signal, raw median fluorescence (lower = inhibition) (MCF (arbitrary fluorescence units)) [1] was 182. The outcome [5] was “inactive”.

With O=C(Nc1nnc(-c2ccc3c(c2)OCCO3)o1)c1ccc(Cc2ccccc2)cc1 the GTP binding, percent of control [3] was 83.9%, the outcome [4] was “inactive” and the GTP binding signal, raw median fluorescence (lower = inhibition) (MCF (arbitrary fluorescence units)) [1] was 144. For the same compound, the outcome [5] was “inactive”.

For CCN(CC)c1ccc(/C=C(\C#N)C(=O)c2ccc(Br)cc2)cc1, the GTP binding signal, raw median fluorescence (lower = inhibition) (MCF (arbitrary fluorescence units)) [1] was 0.

For CS(=O)(=O)c1ccc(C(=O)OCC(=O)NC(=O)C2CCCCC2)cc1[N+](=O)[O-], the GTP binding, percent of control [3] was 76.2%, the outcome [4] was “inactive” and the GTP binding signal, raw median fluorescence (lower = inhibition) (MCF (arbitrary fluorescence units)) [1] was 200. For the same compound, the outcome [5] was “inactive”.

Work on CC1CCN(c2ncccc2C(=O)O)CC1 yielded a GTP binding signal, raw median fluorescence (lower = inhibition) (MCF (arbitrary fluorescence units)) [1] of 407.

With Cc1ccc(NC(=O)C2=C(c3ccccc3)S(=O)(=O)CCS2(=O)=O)cc1 the fluorescence, percent of control (lower = inhibition) [2] was 22.2%, the GTP binding, percent of control [3] was 79.3% and the outcome [4] was “inactive”. The GTP binding signal, raw median fluorescence (lower = inhibition) (MCF (arbitrary fluorescence units)) [1] was 222 and the outcome [5] was “inactive”.

For Cc1cc(C)c(C)c(C(=O)c2ccccc2C(=O)O)c1C, the GTP binding, percent of control [3] was 122%, the outcome [4] was “inactive” and the outcome [5] was “inactive”.

In the case of Cc1ccc(SC(CC(=O)c2ccc(C(C)(C)C)cc2)C(=O)O)cc1 (stereo not drawn), the fluorescence, percent of control (lower = inhibition) [2] was 26.6%, the GTP binding, percent of control [3] was 72.6% and the outcome [4] was “inactive”. The GTP binding signal, raw median fluorescence (lower = inhibition) (MCF (arbitrary fluorescence units)) [1] was 240, the outcome [5] was “inactive” and the GFP response vs DMSO [6] was 95.8% (inactive). The GFP response vs DMSO [6, 11] was 94%, the GFP response vs DMSO [6, 12] was 97.3% and the GFP response relative to DMSO [7] was 106% (inactive). The GFP response relative to DMSO ([7]; measured here: daughter cell gate response) was 103%, the GFP response relative to DMSO ([7]; measured here: mother cell gate response) was 111% and the GFP response vs DMSO [8] was 94.4% (inactive). For the same compound, the GFP response, % of DMSO [9] was 99.3% (inactive), the GFP response, % of DMSO [10] was 92.2% (inactive) and the GFP response, % of DMSO [10, 11] was 90.5%. The GFP response, % of DMSO [10, 12] was 91.8%.
